# Measurements from PubChem BioAssay.
# Values without a mark were called inactive. Activity calls are given as the source filed them.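 How the source made its calls, unless noted: active means mean inhibition above 46.68%, the untreated control wells mean plus 3 SD; inactive means the rest.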
# Key:
# [1] = molecular target: Nuclear receptor coactivator 1 (Homo sapiens) (UniProt Q15788); experiment: SRC1 coactivator transcriptional activity inhibitors, confirmation, cell-based, luminescence, quadruplicate (AID 588820); details: HEK293 GAL4-SRC1 luciferase reporter, at 3.6 µM, hits give high values;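 further: 0% = DMSO wells and 100% = gossypol 36 µM treated wells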
# Nuclear receptor coactivator 1 (Homo sapiens), sequence (Q15788 whole entry, looked up, the tested form may be a part): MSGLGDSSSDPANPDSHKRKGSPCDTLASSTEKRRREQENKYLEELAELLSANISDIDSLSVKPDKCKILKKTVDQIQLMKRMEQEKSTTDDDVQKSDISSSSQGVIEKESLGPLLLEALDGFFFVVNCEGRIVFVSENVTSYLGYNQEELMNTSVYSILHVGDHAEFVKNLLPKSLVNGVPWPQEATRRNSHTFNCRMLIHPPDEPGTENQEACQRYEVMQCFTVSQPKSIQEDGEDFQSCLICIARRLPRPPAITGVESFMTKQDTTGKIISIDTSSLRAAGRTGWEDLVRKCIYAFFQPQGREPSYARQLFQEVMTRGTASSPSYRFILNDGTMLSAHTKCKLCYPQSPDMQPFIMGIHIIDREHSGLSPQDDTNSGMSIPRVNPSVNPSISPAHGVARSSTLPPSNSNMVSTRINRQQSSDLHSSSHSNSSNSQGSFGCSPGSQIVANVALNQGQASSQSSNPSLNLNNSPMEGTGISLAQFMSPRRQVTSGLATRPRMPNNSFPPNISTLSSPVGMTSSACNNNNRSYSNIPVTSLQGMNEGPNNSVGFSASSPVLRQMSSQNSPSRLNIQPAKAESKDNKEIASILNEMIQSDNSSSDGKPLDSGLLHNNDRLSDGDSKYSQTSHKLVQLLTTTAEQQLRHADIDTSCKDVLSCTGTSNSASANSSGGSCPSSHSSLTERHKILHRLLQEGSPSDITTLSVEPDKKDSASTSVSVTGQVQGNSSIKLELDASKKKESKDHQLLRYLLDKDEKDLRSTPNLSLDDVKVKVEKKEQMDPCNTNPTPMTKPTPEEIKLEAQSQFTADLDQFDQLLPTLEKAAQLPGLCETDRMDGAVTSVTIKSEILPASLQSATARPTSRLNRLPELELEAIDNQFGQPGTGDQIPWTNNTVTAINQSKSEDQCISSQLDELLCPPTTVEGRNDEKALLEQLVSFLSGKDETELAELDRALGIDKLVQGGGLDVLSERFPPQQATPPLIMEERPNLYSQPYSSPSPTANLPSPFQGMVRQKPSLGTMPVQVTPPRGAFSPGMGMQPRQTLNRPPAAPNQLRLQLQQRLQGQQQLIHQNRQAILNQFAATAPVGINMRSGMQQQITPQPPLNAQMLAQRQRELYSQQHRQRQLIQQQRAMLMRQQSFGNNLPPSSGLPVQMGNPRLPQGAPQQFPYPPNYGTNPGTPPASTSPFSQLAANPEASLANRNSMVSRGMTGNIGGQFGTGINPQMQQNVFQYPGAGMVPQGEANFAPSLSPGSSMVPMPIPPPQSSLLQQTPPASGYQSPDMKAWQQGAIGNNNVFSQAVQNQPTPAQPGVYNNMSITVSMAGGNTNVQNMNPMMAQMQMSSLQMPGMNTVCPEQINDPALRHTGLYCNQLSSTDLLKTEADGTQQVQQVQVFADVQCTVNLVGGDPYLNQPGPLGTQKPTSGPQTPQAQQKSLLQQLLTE
# [2] = VP16 transactivation inhibitors, counter-screen for SRC1 inhibitor project, cell-based, luminescence, high throughput (AID 588824; in the data active means inhibition above about 25%); details: cell-based VP16 transactivation luciferase luminescence; at 3.6 µM; hits give high values
SMILES,inhibition [1] [%],inhibition [2]
O=C1/C(=N\S(=O)(=O)c2cccs2)C([n+]2ccccc2)=C([O-])c2ccccc21,-4.31,6.99%
CC(C)N1C(=O)/C(=C\c2nc3ccccc3c(=O)n2-c2ccccc2)c2ccccc21,7.4,24.2%
CCN(CC)S(=O)(=O)c1ccc(NC(=O)c2ccc(N3CCCC3=O)cc2)cc1,3.05,22.8%
CCc1c(C)nc2c(C)cccc2c1SCCC#N,24.9,8.27%
CCC(CC)C(=O)N(C)c1c(C)nc2c(OCc3ccc(OC(F)F)cc3)cccn12,-18.2,5.06%
CC(C)Nc1ccc(Nc2ccnc3cc4ccccc4cc23)cc1,29.3,38% (active)
COc1ccc(NC(=O)COc2ccccc2Cc2ccccc2)cc1S(N)(=O)=O,38.1,32.3% (active)
Cc1cc(C)cc(C(=O)Nc2cccc(NC(=O)c3ccco3)c2)c1,-11.1,9.42%
O=C(Nc1ccn(Cc2c(F)c(F)c(F)c(F)c2F)n1)c1ccc(COc2ccccc2Cl)cc1,3.66,8.16%
CC1(C)Cc2nc(N)c(=O)sc2C1,-1.79,5.55%
Cc1cc(OC(C)C(=O)Nc2ccncc2)ccc1Cl (stereo unspecified),-0.51,7.56%
COc1ccccc1CNC(=O)C(=O)NCCC1CCCCN1S(=O)(=O)c1ccc(C)cc1 (stereo unspecified),26.4,7.29%
O=C(N/N=C/c1coc2ccc(Cl)cc2c1=O)c1ccc(O)cc1,18.6,17.8%
COc1ccccc1CCC(=O)Nc1cccc(S(=O)(=O)N2CCCCCC2)c1,-1.96,-7.85%
COc1ccccc1NS(=O)(=O)c1cc(NC(=O)C(C)(C)C)ccc1N1CCOCC1,-45.2,-32.5%
O=C(NC(=S)Nc1cccc(Cl)c1N1CCCCC1)c1ccco1,-11.6,7.26%
COc1ccc(NC(=O)c2cc3c(s2)CCC(C)C3)cc1S(=O)(=O)N1CCOCC1 (stereo unspecified),9.02,25.1%

SMILES,inhibition [1] [%],inhibition [2]
CC(CC(=O)Nc1ccc(Cl)c(S(=O)(=O)N2CCOCC2)c1)c1ccccc1 (stereo unspecified),1.13,38.6% (active)
C=CCc1ccccc1OCC(=O)N/N=C/c1ccc(OC(C)=O)cc1OC(C)=O,16.6,-4.05%
COc1cc(-c2cc3nc(NCc4cccs4)ccn3n2)cc(OC)c1OC,-21.6,6.25%
CCOc1ccc(CCN2C(=S)N([C@@H](CC(C)C)CN3CCC[C@@H]3CN3C(=S)NC[C@@H]3CC(C)C)C[C@@H]2CC(C)C)cc1,3.98,5.15%
COc1ccc(CCNC(=O)C(=O)NCC2CCCN2S(=O)(=O)c2ccccc2)cc1OC (stereo unspecified),-20.3,-7.77%
CC(C)c1ccc2c(c1)C(N1CCN(C)CC1)Cc1cccnc1S2 (stereo unspecified),6.3,-5.2%
CCN(Cc1ccncc1)C(=O)CC1C(=O)NCCN1Cc1ccc(F)c(F)c1 (stereo unspecified),30.1,17%
COc1ccc(-c2[nH]ncc2CN2CCC(O)(c3ccc(Cl)cc3)CC2)cc1,13.2,10.8%
c1ccc2c(c1)ccc1ncccc12,1.02,6.62%
COc1ccc(S(=O)(=O)N2CCCCCC2)cc1C(=O)N(C)CCOc1ccccc1,5.04,-8.6%
CCOC(=O)N1CCN(C2=Nc3cccc4cccc2c34)CC1,-13.8,-0.04%
COc1cccc(NC(=O)CN(C)CC(=O)Nc2ccc(Cl)cc2[N+](=O)[O-])c1,26.6,14.7%
Cc1c(C(=O)NN)nn(-c2ccc(Cl)cc2)c(=O)c1C#N,-10.1,5.25%
O=C(O)CNC(=O)c1cccc(C(F)(F)F)c1,-9.63,-6.05%
CC(=O)c1sc2nc(C)c3c(c2c1N)CCCC3,13.4,3.88%
CCOC(=O)c1c(NC(=O)c2c(-c3ccccc3)noc2C)sc(C)c1-c1ccccc1,39.9,78.2% (active)
